Assay outcomes (PubChem BioAssay)
This excerpt belongs to a sample that is enriched for hits.
CendR NRP1 mod – modulators of CendR peptide binding to human neuropilin-1; O14786; FAM-RPARPAR peptide binding to NRP-1, fluorescence polarization; inhibition, % at 25 µM; 360,000 compounds, 0.85% hits; AID 602438;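 active means inhibition or corrected inhibition above about 18%, plus a signal ratio from 0.5 to 1.5, limit read from the data, passing the limit was not always enough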
ALR inh – inhibitors of human sulfhydryl oxidase ALR | 290,000 compounds, 3.8% hits | P55789 | purified ALR, DTT oxidation, H2O2 HRP-luminol luminescence | inhibition, % (test concentration not listed);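 active means mean replicate inhibition above about 79%, with every replicate also reaching it, limit read from the data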
PDI inh – inhibitors of human protein disulfide isomerase; PDI insulin aggregation turbidity, A650, 90 min; inhibition, % at 10 µM; AID 588391; P07237; 350,000 compounds, 0.052% hits;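 active means mean inhibition across replicates of 30% or more, whatever share of single replicates reach that level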
PglD DTNB – inhibitors of Campylobacter jejuni PglD acetyltransferase; purified PglD enzyme, DTNB colorimetric CoA detection; inhibition, % at 12.5 µM; 360,000 compounds, 0.098% hits; AID 602405; in the data active means inhibition above about 16%, passing the limit was not always enough
ARNT TACC3 PPI – disrupts binding between human ARNT and TACC3; inhibition, % at 9.99 µM; 390,000 compounds, 0.66% hits; AlphaScreen His-ARNT PAS-B/GST-TACC3 binding, luminescence; TACC3 fragment carries E629A point mutation; Q9Y6A5;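 active means mean inhibition of replicates at least 50% and at least half of replicates each reaching 50%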;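 further: 0% = complete ARNT plus TACC3 wells and 100% = ARNT alone without TACC3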
ERp5 inh – blocks human ERp5 reductase activity on insulin | Q15084 | inhibition, % at 9.99 µM | 350,000 compounds, 0.05% hits | ERp5 insulin aggregation, absorbance 650 nm, 90 min;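 active means mean replicate inhibition above about 25%, with every replicate also reaching it, limit read from the data, passing the limit was not always enough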
Target sequence (Q15084 whole entry, looked up): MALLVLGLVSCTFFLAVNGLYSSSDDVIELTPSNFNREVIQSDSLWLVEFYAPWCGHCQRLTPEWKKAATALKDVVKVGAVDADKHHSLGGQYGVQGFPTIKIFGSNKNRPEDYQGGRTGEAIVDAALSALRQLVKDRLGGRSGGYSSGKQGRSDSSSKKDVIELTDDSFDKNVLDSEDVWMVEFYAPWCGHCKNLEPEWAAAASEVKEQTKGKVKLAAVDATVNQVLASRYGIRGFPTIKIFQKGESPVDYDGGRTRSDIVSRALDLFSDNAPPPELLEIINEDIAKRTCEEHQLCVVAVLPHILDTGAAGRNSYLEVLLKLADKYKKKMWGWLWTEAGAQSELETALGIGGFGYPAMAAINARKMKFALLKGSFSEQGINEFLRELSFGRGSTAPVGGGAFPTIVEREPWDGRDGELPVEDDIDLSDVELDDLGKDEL
An asterisk follows results filed as active; ? = inconclusive; · = no result given.

SMILES	CendR NRP1 mod	ALR inh	PDI inh	PglD DTNB	ARNT TACC3 PPI	ERp5 inh
CCn1c(-c2ccccc2O)n[nH]c1=S	2	92*	1	·	2	·
CCc1ccc(NC(=O)CSc2nc(=O)n(CCCN3CCOCC3)c3c2CCCC3)cc1	-2	98*	8	1	9	2
COC(C[C@@H]1O[C@H]1C(=O)COCc1ccccc1)OC	28*	·	6	-1	-5	5
CCc1ccc(/C=C2\C(=N)N3N=C(CC(=O)N4CCCCC4)SC3=NC2=O)cc1	-24	5	-5	-2	-21	-4
C[C@@H]1CCCCO[C@@H](CN(C)C(=O)Cc2ccccc2)[C@H](C)CN([C@@H](C)CO)C(=O)c2cc(NC(=O)Nc3ccccc3)ccc2O1	·	·	·	-2	-1	2
O=S(c1ccccc1)C(c1ccccc1)c1ccccc1 (centres undefined)	-5	·	-13	-3	-2	?
Cc1ccc(NC2CCCN(C(=O)c3cc(C(C)C)nn3C)C2)cc1C (centres undefined)	-2	·	6	0	·	-2
O=C(c1ccc(Cn2cc(Cl)cn2)cc1)N1CCN(c2ccccc2)CC1	-7	98*	4	2	·	·
C/C=C/c1ccc2c(c1)[C@H]1[C@H](CCN1S(=O)(=O)c1cccc(F)c1)[C@@H](CO)N2	·	·	·	·	·	-1
Cc1[nH]c(=O)[nH]c(=O)c1/C=N/NC(=O)[C@@H](N)CC(C)C	7	0	5	·	65*	1
CCO[C@@H]1OC(C(=O)NC2CC2)=C[C@H](C(C)(C)C)[C@H]1CCCO	23*	20	-1	-3	4	-2
Cc1nnc2sc(SCC(=O)Nc3nccs3)nn2c1=O	11	99*	-4	-4	76*	·
S=c1sc2c(Cl)ncnc2n1-c1ccccc1	6	·	0	-2	69*	2
C#CCOCCOCCOCCNc1nc(N2CCN(C(=O)C(Cc3cc4ccccc4[nH]3)n3cc(C(N)C(C)CC)nn3)CC2)nc(N2CCN(C(=O)C(Cc3cc4ccccc4[nH]3)n3cc(C(N)C(C)CC)nn3)CC2)n1 (centres undefined)	12	·	55*	-2	-7	·
O=C(N[C@@H]1C[C@@H]2O[C@H](CO)CC[C@@H]2O[C@@H]1CCc1ccc(C#Cc2ccccc2)cc1)c1ccccn1	·	·	·	·	·	5
COc1ccc(/C=N\Nc2ccc([N+](=O)[O-])cc2)c(C(=O)O)c1OC	-14	98*	-3	·	-11	6
COc1ccc(CC(=O)OCC(=O)NC2CC2)cc1	24*	-7	-4	-3	1	-6
CCCn1c(N)c(C(=O)CSc2nc3ccccc3s2)c(=O)[nH]c1=O	-2	97*	7	·	-1	4
CC(C)c1ccc(NC(=O)C[C@H]2CC[C@H]3[C@@H](COc4ccc(NC(=O)Nc5ccc(F)c(F)c5)cc4C(=O)N3C)O2)cc1	·	·	·	1	0	2
CC1CC(=O)Nc2cc([N+](=O)[O-])ccc2N1 (centres undefined)	32*	5	10	·	-7	2
CCc1cc(-c2n[nH]c(=S)n2Cc2ccccc2)cs1	-5	92*	20	4	-7	·
COCCCNC(=S)N(CCO)Cc1cc2cc3c(cc2[nH]c1=O)OCCO3	-3	1	2	0	2	2
COc1ccc([N+](=O)[O-])cc1NC(=S)Nc1ccccc1	16	·	-2	1	1	·
Cc1ccc(N/C=C(/C#N)c2ccsc2)cc1	-7	98*	7	2	9	·
CCOC(=O)/C(C#N)=C\c1ccc(O)c(OC)c1	-6	99*	17	·	·	·
COCC(C)N=C1NN=C(c2ccc(NC(C)=O)cc2)CS1 (centres undefined)	-4	98*	2	·	7	-6
C[C@@H]1CN([C@H](C)CO)C(=O)c2cccc(N(C)C)c2O[C@H]1CN(C)Cc1ccccc1	·	·	·	-1	-6	-2
